# U2OS ROS induce = cancer cell ROS induction. U2OS ROS induction, H2DCF-DA fluorescence. ROS induction (% of piperlongumine), % at 10 µM. 46,000 tested, 2% active; in the data active means ROS induction above about 79%, passing the limit was not always enough; inconclusive means no clear call, values can overlap the other calls;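 further: 0% = DMSO vehicle median and 100% = reference compound median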
# NOMO-1 viab = STK33 inhibitor candidate reducing NOMO-1 cell viability | AID 2330 | NOMO-1 AML viability, CellTiter-Glo luminescence, 72 h | 37,000 tested, 7.5% active | inhibition, % (no concentration beside the values); in the data active means inhibition above about 80%; inconclusive means no clear call, values can overlap the other calls
# Active calls of the source: *; ? = inconclusive; / = no result given. The sample as a whole holds a higher share of hits than the screen did.
SMILES,U2OS ROS induce,NOMO-1 viab
COc1ccc(CN(C)C[C@H]2Oc3ccc(NS(=O)(=O)c4ccc(Cl)cc4)cc3C(=O)N([C@H](C)CO)C[C@@H]2C)cc1,147.3*,31.9
C[C@H]1CN([C@@H](C)CO)C(=O)c2cc(NC(=O)Cc3cn(C)c4ccccc34)ccc2O[C@H]1CN(C)S(=O)(=O)c1cccs1,24.4,13.6
COC(=O)c1cccc(NC(=O)CN(c2ccc(F)cc2)S(C)(=O)=O)c1C,/,109.5*
C[C@@H]1CCCCO[C@H](CN(C)Cc2ccncc2)[C@@H](C)CN([C@H](C)CO)C(=O)c2cc(NC(=O)Nc3ccc(F)cc3)ccc2O1,-15.2,11.8
C[C@@H]1CN([C@H](C)CO)C(=O)c2cccc(NC(=O)C3CCCCC3)c2O[C@H]1CN(C)C(=O)Nc1ccc(C(F)(F)F)cc1,-2.5,5.9
CN(C)/C=C/C(=O)c1ccc2c(c1)CCC(C)(C)O2,-21.1,120.8*
COc1cccc(OC)c1C(=O)NC(=S)Nc1cccc(-c2nn3c(C)nnc3s2)c1,-0.6,122.4*
OC(CNCc1ccccc1)Cn1c2ccccc2c2ccccc21 (stereo not drawn),/,111.3*
CCOC(=O)C(C)Oc1ccc2c(-c3ccccc3)cc(=O)oc2c1 (stereo not drawn),106.5*,109.0*
C[C@@H]1CN([C@@H](C)CO)C(=O)Cc2cc(NC(=O)CCN3CCOCC3)ccc2O[C@@H]1CN(C)C,4.3,-8.3
Cc1ncc(CO)c(/C=N/NC(=O)CCCCCCC(=O)O)c1O,-12.4,/
C[C@@H]1CN([C@@H](C)CO)C(=O)Cc2cc(NC(=O)Nc3ccccc3)ccc2O[C@@H]1CN(C)C(=O)Nc1ccc(F)cc1,-9.2,12.0
C[C@@H]1CN([C@H](C)CO)C(=O)Cc2cc(NC(=O)Nc3ccc(F)cc3)ccc2O[C@H]1CN(C)Cc1ccc(Cl)c(Cl)c1,16.5,94.3*
C[C@@H]1CN([C@@H](C)CO)C(=O)c2cc(NC(=O)Nc3ccc(C(F)(F)F)cc3)ccc2O[C@@H]1CN(C)Cc1ccc(Oc2ccccc2)cc1,16.7,116.5*
CN(C)CC(O)Cn1c2ccc(Br)cc2c2cc(Br)ccc21 (stereo not drawn),68.4,113.7*
C[C@H]1CN([C@@H](C)CO)C(=O)c2cccc(NC(=O)Nc3ccc(C(F)(F)F)cc3)c2O[C@@H]1CN(C)C(=O)Nc1ccc(C(F)(F)F)cc1,-6.0,88.2*
Cc1ccccc1C(=O)Nc1cccc(NC(=O)COc2ccccc2Cl)c1,2.3,6.5
C[C@H]1CN([C@@H](C)CO)C(=O)Cc2cc(NC(=O)CCC(F)(F)F)ccc2O[C@@H]1CN(C)Cc1ccc(-c2ccccc2)cc1,59.1,97.1*
NS(=O)(=O)c1ccc(CCn2c(-c3ccccc3)nc(=S)c3c2CCCC3)cc1,10.9,/
O=C(O)COc1ccc(C(=O)Nc2ccc(F)cc2)cc1,?,37.7
NNC(=O)c1cc2c(s1)-c1ccccc1CC2,-8.3,42.4
O=c1cc(CSc2ccccn2)c2ccc(O)cc2o1,20.3,19.8
O=C(OCc1cccc(O)c1O[C@@H]1O[C@H](CO)[C@@H](O)[C@H](O)[C@H]1O)C1(O)C(=O)C2C3C4C5C(C(=O)C(O)(C(=O)OCc6cccc(O)c6O[C@@H]6O[C@H](CO)[C@@H](O)[C@H](O)[C@H]6O)C2C53)C41 (stereo partly drawn),-6.1,/
Cc1cc2c(=O)n(Cc3ccco3)c(SCC(=O)N3CCc4ccccc43)nc2s1,4.1,20.6
O=C(CSCc1c(Cl)cccc1Cl)Nc1cccnc1,-27.3,18.3
SMILES,U2OS ROS induce,NOMO-1 viab
COc1ccc(-c2ccc(C#N)c(SCC(=O)Nc3cc(OC)c(OC)c(OC)c3)n2)cc1,/,-11.9
C[C@H]1CN([C@@H](C)CO)C(=O)Cc2cc(NC(=O)c3ccncc3)ccc2O[C@@H]1CN(C)C,-9.4,8.8
C[C@H](CO)N1C[C@H](C)[C@H](CN(C)Cc2ccccc2)Oc2ccc(NC(=O)Cc3cn(C)c4ccccc34)cc2CC1=O,9.2,-1.4
C[C@H](CO)N1C[C@H](C)[C@@H](CN(C)CC2CCCCC2)Oc2ccc(NC(=O)Cc3ccccc3)cc2C1=O,-6.2,13.9
CCOC(=O)c1sc2ncn(CC(=O)Nc3ccccc3Cl)c(=O)c2c1C,/,11.2
O=C(O)[C@H]1O[C@@H](Oc2cc(O)c3c(=O)c(-c4ccc(O)cc4)coc3c2)[C@H](O)[C@@H](O)[C@@H]1O,-4.3,107.6*
CCc1ccc(Nc2nc3ccccc3nc2NS(=O)(=O)c2ccc(NC(C)=O)cc2)cc1,-0.1,24.9
C[C@@H]1CN([C@H](C)CO)C(=O)c2cccc(NC(=O)Nc3ccccc3)c2O[C@@H]1CN(C)S(=O)(=O)c1cn(C)cn1,1.0,-1.2
COc1ccc([Si](C)(C)[C@@H]2[C@@H](CCO)O[C@]3(C(=O)N(Cc4ccc(NC(=O)[C@H](C)O)cc4)c4ccccc43)[C@H]2C)cc1,90.8*,/
COc1cc(CC(CO)C(CO)Cc2ccc(O)c(OC)c2)ccc1O (stereo not drawn),4.1,9.7
C[C@@H]1CN([C@H](C)CO)C(=O)Cc2cc(NS(=O)(=O)c3ccc(Cl)cc3)ccc2O[C@H]1CN(C)C(=O)Nc1ccc(F)cc1,-2.8,4.8
COc1ccc(/C=C/C(=O)NC(C)(C)C)cc1,?,-6.5
O=C1Nc2ccccc2S/C1=C\c1cccc(Cl)c1,-9.1,/
C[C@@H]1CN([C@@H](C)CO)C(=O)c2cccc(NC(=O)Nc3ccc(C(F)(F)F)cc3)c2O[C@H]1CN(C)C,4.1,55.3
CC1CCN(C(=O)CSc2nc3cc4c(cc3c(=O)n2CCC2=CCCCC2)OCO4)CC1,-5.8,/
C=C[C@]1(C)CC[C@H]([C@H](C)C(=O)/C=C/C(C)(C)O)O1,38.7,37.3
COc1ccc(NC(=O)Nc2cccc3c2O[C@@H](CN(C)Cc2ccc(Oc4ccccc4)cc2)[C@H](C)CN([C@@H](C)CO)C3=O)cc1,28.7,91.1*
C[C@@H]1CN([C@@H](C)CO)C(=O)c2cccc(NC(=O)Nc3ccc(F)cc3)c2O[C@@H]1CN(C)C(=O)Nc1cccc2ccccc12,25.4,96.0*
O=C(Oc1ccc2cc(OC(=O)c3ccccc3)ccc2c1)c1ccccc1,2.0,-3.2
Cc1ccc(N2C(=O)c3ccccc3C2=O)cc1,-2.9,/
C[C@@H]1CN([C@@H](C)CO)C(=O)c2cc(NC(=O)Nc3ccc(F)cc3)ccc2O[C@@H]1CN(C)Cc1ccc(C(F)(F)F)cc1,8.6,105.4*
COc1cccc(OCC(=O)Nc2ccc(Cl)cc2C(=O)O)c1,/,-19.9
COC(=O)C(C(CO)Cc1ccc(O)c(OC)c1)C(O)c1ccc(O)c(OC)c1 (stereo not drawn),7.5,107.5*
